The record followed here is PubChem BioAssay (Tox21).

Assay [1] can be described thus: Nuclear factor erythroid 2-related factor 2/antioxidant responsive element (Nrf2/ARE) small molecule agonists: qHTS cell viability counter screen in human keratinocytes (AID 1919968; active means well fitted curve in the direction sought with a large enough effect in the repeat runs; an effect the other way counts as inactive or inconclusive; further: nearly all actives have a fitted effect of over 55% in size; further: potency means the concentration at half of the fitted maximal effect). The procedure, abridged:
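CellTiter-Fluor fluorescence, read 1 h after reagent, gave viability in the same wells as the ARE-luciferase assay. KeratinoSens cells (1,500/well) had 23 h compound exposure at 37 C/5% CO2 following 5 h plating.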
In general terms: In qHTS, concentration-response curves come from the screen itself.

The nature of assay [2]: Nuclear factor erythroid 2-related factor 2/antioxidant responsive element (Nrf2/ARE) small molecule agonists: luciferase reporter gene qHTS assay in human keratinocytes (AID 1919969). Further: nearly all actives have a fitted effect of over 35% in size. Further: potency means the concentration at half of the fitted maximal effect. On the technique in general: In a reporter assay the amount or activity of a reporter protein is the signal.
The target of assay [3] is Gonadotropin-releasing hormone receptor (Homo sapiens) (UniProt P30968). The assay can be described thus: Human gonadotropin-releasing hormone receptor (GnRHR) small molecule agonists, calcium flux assay in GnRHR-HEK293 cells (AID 1920063). Further: nearly all actives have a fitted effect of over 35% in size. The procedure, abridged: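 Agonist mode: compounds at 15 concentrations, in triplicate, went onto calcium dye-loaded GnRHR-HEK293 cells. Intracellular calcium was then followed as 480/540 nm fluorescence at 1 s intervals over 3 min.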
Gonadotropin-releasing hormone receptor (Homo sapiens), sequence (P30968 whole entry, looked up): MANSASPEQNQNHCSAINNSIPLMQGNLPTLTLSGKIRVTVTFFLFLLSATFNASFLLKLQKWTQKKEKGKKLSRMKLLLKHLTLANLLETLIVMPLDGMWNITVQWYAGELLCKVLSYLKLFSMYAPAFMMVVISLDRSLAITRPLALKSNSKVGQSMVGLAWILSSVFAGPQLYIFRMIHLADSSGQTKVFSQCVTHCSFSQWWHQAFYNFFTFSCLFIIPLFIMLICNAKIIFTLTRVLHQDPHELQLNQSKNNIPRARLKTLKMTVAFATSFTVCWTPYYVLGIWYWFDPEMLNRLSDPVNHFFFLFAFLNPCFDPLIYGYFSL

Assay [4] has as its target KiSS-1 receptor (Homo sapiens) (UniProt Q969F8). Briefly: Human kisspeptin (KISS1R) small molecule agonists, calcium flux assay in KISS1R-HEK293 cells (AID 1920064; active means well fitted curve in the direction sought with a large enough effect in the repeat runs; an effect the other way counts as inactive or inconclusive). In short, it runs like this:
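Agonist mode: intracellular calcium rise tracked at 1 s intervals over 3 min (480/540 nm) immediately after compound addition to dye-loaded KISS1R-HEK293 stable cells. Each compound tested at 15 concentrations in triplicate.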

The nature of assay [5]: G protein-coupled receptor (GPCR) small molecule agonists, calcium flux assay: HEK293 wild type cell line counter screen (AID 1920065). The procedure, abridged: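 Calcium flux counter screen: compound added in agonist mode at 15 concentrations in triplicate to dye-loaded parental HEK293 cells. Fluorescence (480/540) read kinetically for 3 min; ATP served as positive control.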

A short description of assay [6]: p53 small molecule agonists, cell-based qHTS assay with human liver microsomes: qHTS cell viability counter screen (AID 1963579). Further: nearly all actives have a fitted effect of over 45% in size. Further: potency means the concentration at half of the fitted maximal effect. In short, it runs like this: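 Viability of p53RE-bla cells is measured as CellTiter-Glo luminescence following a 16 h, 37 C incubation with compound, liver microsomes from human donors and NADPH.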
Assay [7] can be described thus: p53 small molecule agonists, cell-based qHTS assay with rat liver microsomes: qHTS cell viability counter screen (AID 1963580). Further: nearly all actives have a fitted effect of over 45% in size. The procedure, abridged: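 Rat liver microsome (0.5 mg/mL final) and NADPH (0.5 mg/mL final) co-incubation with compounds for 16 h at 37 C on HCT-116 p53RE-bla cells; cytotoxicity taken from intracellular ATP luminescence.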
Assay [8] can be described thus: p53 small molecule agonists, cell-based qHTS assay: qHTS cell viability counter screen (AID 1963581). Further: nearly all actives have a fitted effect of over 45% in size. Further: potency means the concentration at half of the fitted maximal effect. In short, it runs like this: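 Counter screen read by CellTiter-Glo luminescence (ATP content, 30 min at room temperature), run in the same wells as the beta-lactamase reporter read. HCT-116 p53RE-bla cells saw compounds for 16 h at 37 C.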
Assay [9] addresses 5-hydroxytryptamine receptor 2A (Homo sapiens) (UniProt P28223). The assay can be described thus: 5-hydroxytryptamine receptor 2A (HTR2A) small molecule antagonists, cell-based qHTS assay (AID 1963586). Further: nearly all actives have a fitted effect of over 45% in size. The procedure, abridged:
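CHO cells stably expressing human HTR2A were plated for 18 h at 37 C, then loaded with calcium dye for 1 h. Compounds were preincubated 5 min at room temperature before DOI (4 nM solution) was added. Kinetic fluorescence was read for 3 min.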

The target of assay [10] is Muscarinic acetylcholine receptor M1 (Homo sapiens) (UniProt P11229). Briefly: Cholinergic receptor muscarinic 1 (CHRM1) small molecule antagonists, cell-based qHTS assay (AID 1963588). Further: nearly all actives have a fitted effect of over 40% in size. Further: potency means the concentration at half of the fitted maximal effect. In short, it runs like this:
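Compounds were tested at 15 concentrations in three independent runs. Dye-loaded CHRM1-CHO cells were exposed 5 min at room temperature before stimulation by acetylcholine added at 50nM. Intracellular calcium was read kinetically on FDSS for 3 min.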

Assay [11] has the same target. The assay can be described thus: Cholinergic receptor muscarinic 1 (CHRM1) small molecule agonists, cell-based qHTS assay (AID 1963589). Further: nearly all actives have a fitted effect of over 35% in size. In short, it runs like this: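 Agonist-mode calcium-flux screen: compounds at 15 concentrations, three independent runs, were pin-transferred onto dye-loaded human CHRM1-CHO cells. Fluorescence was then recorded kinetically every second over minutes.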

The nature of assay [12]: cAMP Responsive Elements (CRE) small molecule agonists, cell-based qHTS assay (AID 1963590). The procedure, abridged:
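Agonist mode: compound added to CRE-bla HEK 293T cells (2,000/well, 18 h after plating) for 3 h at 37 C/5% CO2. Reporter activity detected via FRET beta-lactamase substrate, 2 h room-temperature loading.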

In assay [13] the target is Beta-2 adrenergic receptor (Homo sapiens) (UniProt P07550). The assay can be described thus: Adrenergic beta2 receptor (ADRB2) small molecule antagonists, cell-based qHTS assay (AID 1963592). Further: series mostly up to about 92 µM; nearly all actives have a fitted effect of over 50% in size. The procedure, abridged:
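Assay format: CHO-ADRB2 cells, 18-20hr seeding at 37C/5% CO2, then compound plus 1nM isoproterenol agonist mix for 0.5hr RT. Homogeneous time-resolved fluorescence cAMP detection after 1hr, expressed as 665/615 nm ratio.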

Assay [14] has the same target. The assay can be described thus: Adrenergic beta2 receptor (ADRB2) small molecule agonists, cell-based qHTS assay (AID 1963593).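 Further: CHO cells stably overexpressing human ADRB2.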 In short, it runs like this:
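CHO cells stably over-expressing ADRB2 were plated overnight at 37C, then dosed with compounds plus a stimulation mix containing 100uM IBMX and 25uM Ro-20-1724 for 0.5hr at room temperature. cAMP was measured by HTRF competition, 1hr.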

Assay [15] addresses D(2) dopamine receptor (Homo sapiens) (UniProt P14416). The assay can be described thus: Dopamine D2 receptor (DRD2) small molecule agonists, cell-based qHTS assay (AID 1963594). Further: nearly all actives have a fitted effect of over 35% in size. The procedure, abridged: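 cAMP accumulation in DRD2-HEK293 cells measured by HTRF after 1 h detection; compounds added 10 min before NKH477 (200nM […]) forskolin-analogue stimulation, 30 min at room temperature, with Ro20-1724 present at 0.1 mM final.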

Assay [16] has the same target. The assay can be described thus: Dopamine D2 receptor (DRD2) small molecule antagonists, cell-based qHTS assay (AID 1963595; active means well fitted inhibition curve with a large enough effect in the signal ratio in the repeat runs, with a control signal flat; the % refers to the signal ratio). The procedure, abridged: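 Antagonist mode in DRD2-HEK293 cells: after compound addition with 0.1 mM Ro20-1724, cells received quinpirole (12 nM) and NKH477 (200 nM) for 30 min at room temperature; HTRF cAMP read after 1 h detection.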
The target of assay [17] is 5-hydroxytryptamine receptor 2A (Homo sapiens) (UniProt P28223). The assay can be described thus: 5-hydroxytryptamine receptor 2A (HTR2A) small molecule agonists, cell-based qHTS assay (AID 1963587). Further: nearly all actives have a fitted effect of over 30% in size. In short, it runs like this: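 Kinetic calcium-flux fluorescence (2 min, 1 sec intervals) after compound addition in agonist mode. HTR2A-CHO cells were cultured 18 h, then dye-loaded 1 h at 37 C.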
5-hydroxytryptamine receptor 2A (Homo sapiens), sequence (P28223 whole entry, looked up): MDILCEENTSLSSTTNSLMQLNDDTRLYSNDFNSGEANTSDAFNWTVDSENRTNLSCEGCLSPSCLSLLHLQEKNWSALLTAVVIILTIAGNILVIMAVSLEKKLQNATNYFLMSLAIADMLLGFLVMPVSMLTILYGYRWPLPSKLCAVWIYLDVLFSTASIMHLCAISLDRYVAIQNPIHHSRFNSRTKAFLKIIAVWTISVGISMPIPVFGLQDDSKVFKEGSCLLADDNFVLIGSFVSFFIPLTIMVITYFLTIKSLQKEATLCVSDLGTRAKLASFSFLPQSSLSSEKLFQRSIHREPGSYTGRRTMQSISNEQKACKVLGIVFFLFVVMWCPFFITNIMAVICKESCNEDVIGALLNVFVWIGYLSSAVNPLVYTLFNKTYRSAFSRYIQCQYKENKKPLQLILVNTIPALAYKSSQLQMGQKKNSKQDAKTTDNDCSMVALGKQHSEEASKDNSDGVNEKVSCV

A short description of assay [18]: cAMP Responsive Elements (CRE) small molecule antagonists, cell-based qHTS assay (AID 1963591; active means well fitted inhibition curve with a large enough effect in the signal ratio in the repeat runs, not every such curve was filed as active; the % refers to the signal ratio). The procedure, abridged:
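Antagonist mode: compounds are added alongside the adenylyl cyclase activator NKH477 (0.25 uM final) to CRE-bla HEK293T cells for 3 h. LiveBLAzer FRET substrate, 2 h at room temperature, reports bla expression.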

The structures appear in SMILES notation. “And” between values parts separate entries of the source, which are not always exact repeats. Equal values may be shown once. Results filed as inconclusive are left out. More than one record can exist for a structure, and the calls need not agree. The source made the active and inactive calls. Unless noted, the call rests on the fitted dose curve.

KiSS-1 receptor (Homo sapiens), sequence (Q969F8 whole entry, looked up): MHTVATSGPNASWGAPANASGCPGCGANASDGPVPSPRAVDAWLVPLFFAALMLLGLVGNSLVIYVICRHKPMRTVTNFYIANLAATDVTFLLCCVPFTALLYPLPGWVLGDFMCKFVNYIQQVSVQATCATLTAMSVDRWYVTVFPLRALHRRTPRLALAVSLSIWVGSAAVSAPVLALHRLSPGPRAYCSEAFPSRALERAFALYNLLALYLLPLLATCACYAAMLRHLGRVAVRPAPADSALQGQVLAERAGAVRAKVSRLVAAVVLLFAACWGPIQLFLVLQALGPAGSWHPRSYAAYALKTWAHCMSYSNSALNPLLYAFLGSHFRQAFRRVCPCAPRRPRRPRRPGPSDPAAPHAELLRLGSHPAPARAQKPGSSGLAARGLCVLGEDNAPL
D(2) dopamine receptor (Homo sapiens), sequence (P14416 whole entry, looked up): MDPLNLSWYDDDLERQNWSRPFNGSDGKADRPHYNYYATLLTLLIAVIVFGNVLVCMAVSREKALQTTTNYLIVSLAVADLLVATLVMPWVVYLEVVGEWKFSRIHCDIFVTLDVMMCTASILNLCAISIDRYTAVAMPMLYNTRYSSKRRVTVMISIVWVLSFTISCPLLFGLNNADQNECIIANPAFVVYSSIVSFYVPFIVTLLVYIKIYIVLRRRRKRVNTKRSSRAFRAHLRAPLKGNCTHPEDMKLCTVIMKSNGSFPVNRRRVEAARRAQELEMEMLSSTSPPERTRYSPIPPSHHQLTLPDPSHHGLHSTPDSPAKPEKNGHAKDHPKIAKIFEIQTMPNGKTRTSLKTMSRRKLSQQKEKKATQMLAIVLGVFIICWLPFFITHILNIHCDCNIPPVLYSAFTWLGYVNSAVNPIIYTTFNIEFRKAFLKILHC
Muscarinic acetylcholine receptor M1 (Homo sapiens), sequence (P11229 whole entry, looked up): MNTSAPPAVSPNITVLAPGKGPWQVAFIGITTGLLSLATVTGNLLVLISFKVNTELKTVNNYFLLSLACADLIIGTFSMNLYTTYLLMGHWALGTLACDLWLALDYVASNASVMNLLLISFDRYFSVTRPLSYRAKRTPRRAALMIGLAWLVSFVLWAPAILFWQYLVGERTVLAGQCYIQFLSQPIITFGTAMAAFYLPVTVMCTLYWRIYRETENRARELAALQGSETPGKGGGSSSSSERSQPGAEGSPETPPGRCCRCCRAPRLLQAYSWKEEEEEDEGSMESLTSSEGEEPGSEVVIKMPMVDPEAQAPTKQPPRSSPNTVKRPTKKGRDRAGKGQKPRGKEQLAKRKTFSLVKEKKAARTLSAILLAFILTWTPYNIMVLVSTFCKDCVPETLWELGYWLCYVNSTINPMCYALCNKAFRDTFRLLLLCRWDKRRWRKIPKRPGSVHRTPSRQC
Beta-2 adrenergic receptor (Homo sapiens), sequence (P07550 whole entry, looked up): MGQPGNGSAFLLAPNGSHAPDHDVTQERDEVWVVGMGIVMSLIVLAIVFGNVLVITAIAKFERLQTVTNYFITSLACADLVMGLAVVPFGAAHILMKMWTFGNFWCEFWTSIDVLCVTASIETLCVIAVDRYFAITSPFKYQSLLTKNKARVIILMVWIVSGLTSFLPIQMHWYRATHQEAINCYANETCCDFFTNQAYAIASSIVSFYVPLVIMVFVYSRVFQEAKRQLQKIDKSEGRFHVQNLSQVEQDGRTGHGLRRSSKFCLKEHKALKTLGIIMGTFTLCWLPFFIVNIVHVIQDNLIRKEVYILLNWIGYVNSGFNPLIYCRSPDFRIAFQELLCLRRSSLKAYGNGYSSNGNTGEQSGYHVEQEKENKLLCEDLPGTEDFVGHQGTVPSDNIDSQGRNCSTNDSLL

`N[C@@H](Cc1c[nH]c2ccccc12)C(=O)O`: the Potency result in assay [1], in [2], in [3], in [4], in assay [5] and in [6] was “inactive” throughout. Also, the Potency result in assay [7], in assay [8], in assay [9], in assay [10], in assay [11] and in assay [12] was “inactive” in each case. For the same compound, the Potency result in [13], in assay [14], in assay [15] and in assay [16] was “inactive” throughout.
As for `COc1ccc2nc(N)sc2c1`, the Potency entry in [1], in [3], in assay [4], in assay [5], in assay [6] and in assay [7] was “inactive” throughout. In addition, the Potency result in assay [8], in [9], in assay [17], in [10], in [11] and in [12] was “inactive” throughout. The Potency result in assay [13], in assay [14] and in assay [15] was “inactive” throughout. Besides, the Potency entry in assay [2] is “inactive and 54.5 µM (active)”.
In the case of `CC(=O)OC1CC(C)OC(C)O1` (stereo not drawn), the Potency result in [1], in assay [2], in assay [3], in assay [4], in assay [5] and in assay [6] was “inactive” in each case. The Potency entry in assay [7], in assay [8], in [17], in [10], in assay [11] and in assay [12] was “inactive” throughout. For the same compound, the Potency result in assay [18], in assay [13], in assay [14], in [15] and in assay [16] was “inactive” each time.
Take `CC1CCC(C(C)C)C(O)C1` (stereo not drawn): the Potency result in assay [1], in [2], in [3], in assay [4], in assay [5] and in [6] was “inactive” in each case. The Potency result in [7], in [8], in assay [17], in assay [10], in assay [11] and in assay [12] was “inactive” each time. Besides, the Potency result in assay [18], in assay [13], in assay [14], in [15] and in [16] was “inactive” each time.
In the case of `CC(=O)CC(=O)Nc1ccccc1`, the Potency entry in [1], in assay [2], in assay [3], in [4], in [5] and in assay [6] was “inactive” each time. The Potency entry in assay [7], in [8], in assay [9], in assay [17], in [11] and in assay [12] was “inactive” in each case. In addition, the Potency result in assay [18], in assay [13], in assay [15] and in assay [16] was “inactive” each time.
Regarding `C=C(c1ccc(C(=O)O)cc1)c1cc2c(cc1C)C(C)(C)CCC2(C)C`, the Potency is 27.3 µM (active) and 23.7 µM (active) in assay [1]; 20.4 µM (active) and inactive in assay [6]; “inactive and 12.6 µM (active)” in [8]; “inactive and 18.3 µM (active)” in assay [10]. The Potency result in assay [2], in [3], in assay [4], in [5], in assay [7] and in assay [9] was “inactive” each time. For the same compound, the Potency result in assay [11], in assay [18], in [13], in assay [14], in assay [15] and in assay [16] was “inactive” in each case.
With `Nc1ccc(O)cc1`, the Potency in [1] was 71.2 µM (active) and inactive; in [2], 28.4 µM (active). In addition, the Potency result in assay [3], in [4], in assay [5], in assay [6], in assay [7] and in [8] was “inactive” throughout. For the same compound, the Potency entry in assay [17], in assay [10], in assay [11], in assay [18], in [13] and in assay [14] was “inactive” in each case. Further, the Potency entry in [15] and in assay [16] was “inactive” each time.
For `C[N+](C)(C)CCO`, the Potency result in assay [1], in assay [2], in assay [3], in assay [4], in assay [5] and in assay [6] was “inactive” throughout. Further, the Potency result in assay [7], in assay [8], in assay [12], in assay [18], in assay [13] and in assay [14] was “inactive” each time. The Potency result in [15] and in assay [16] was “inactive” throughout.
